Out of some 140,000 compounds screened, about 4,300 (3.1%) were called active. Roughly 21% stayed inconclusive and do not appear here. The full list was thinned out, with actives kept by preference. Unmarked numbers belong to inactive results.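 Rule for the calls: active = readout at or below -70, meaning at least 70% loss of cells showing the perinucleolar compartment, a nuclear body marking cancer cells; inconclusive = readout between -30 and a set limit; inactive = the rest.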

A short description of the experiment: High Content Assay for Compounds that inhibit the Assembly of the Perinucleolar Compartment. The settings on record: PC3M PTB-GFP, PNC prevalence imaging, 16 h; at 10 µM; stronger effect = lower value. From the text:
High Content Assay for Compounds that inhibit the Assembly of the Perinucleolar Compartment NIH Chemical Genomics Center [NCGC] NIH Molecular Libraries Probe Centers Network [MLPCN] MLPCN Grant: MH082371-01A2 Assay Submitter (PI): Sui Huang, Northwestern University, Feinberg School of Medicine, Cell and Molecular Biology, Chicago, Illinois. The perinucleolar compartment (PNC) is a non-membrane-bound nuclear subdomain that is associated with but structurally distinct from the nucleolus. The PNC is a heritable trait, in which the number of PNCs per cell in daughter cells often mimics that of their mother cells. The PNC is heterogeneous in shape, is stable through interphase, disassembles during mitosis, and reassembles in early G1. The PNC is concentrated with newly synthesized RNA polymerase III (pol III) RNAs (MRP RNA, RNAse P H1 RNA, hY RNAs[hY1, 2, 5], Alu RNA, and SRP [7SL] RNA) and RNA binding proteins (nucleolin, PTB, CUG-BP, KSRP, Raver1, Raver2, and Rod). […] Extensive in vitro studies have shown that the PNC is unique to tumor cells and preferentially forms in tumor cells derived from solid tissues. Examination of cancer cell lines from various origins and malignant capacities has shown that PNC prevalence correlates with the malignancy of tumors and has the potential to be developed as a pan-cancer prognostic marker. […] Although the PNC is associated with a DNA locus and a handful of components have been identified, much remains to be investigated regarding the structure and function of the PNC and its mechanistic link to cancer. We have previously shown that PNC prevalence reduction is a valid strategy to identify compounds that can be used to study the structure and function of the PNC. It is necessary, however, to create a screening platform that is able to test a large number of compounds in an automated fashion. Here we report the development and robustness of an automated whole-cell phenotypic image-based screening assay that is capable of identifying such compounds.
PNC High Content Imaging Assay Procedure: 1. Cells at a density of 75-90% confluency in T175 flasks were harvested using 7 ml TrypLE Express cell dissociation reagent. After dissociation (5 minutes room temperature incubation) 10 ml of complete media was added to the TrypLE/cell suspension. The liquid was transferred to a 50 ml Conical tube and cells were pelleted at 1000 RPM for 5 min. Supernatant was removed and cells were resuspended to a final density of 150-200 cells/ul in complete media. 2. Cells were plated in 5 ul volume (750-1000 cells/well) into 1536 well Black uclear Aurora Low Base plates and allowed to recover and adhere at 37 C in a humidified 5% CO2 incubator for 4 hours. 3. After 4 hour incubation, compound libraries (23 nl of […] in columns 5-48) were transferred to the plates in duplicate using a 1536 well pintool. Camptothecin positive control (59 uM final) was added to column 2 and 1:3 dilutions of camptothecin was added to column 3. DMSO negative controls were present in columns 1 and 4. 4. After a 16 hour incubation in the 37 C incubator, cells were fixed by the addition of 4 ul of 6% EM grade paraformaldehyde (containing 0.1% triton X 100) directly to the cells. The plates were incubated at room temperature for 20 minutes. The liquid was removed using a 32 channel Kalypsys aspirator and the fixed cells were washed twice with 5 ul PBS followed by a final addition of 5 ul PBS containing 1 ug/ml Hoechst 33342. 5. Fixed plates were sealed and sotred at 4C until imaged. 6. Plates were imaged on an InCell 1000 automated microscope using a 20 x objective, a standard FITC filter set, no camera binning, and an exposure time of ~100-150 msec/well. 7. Data analysis. PNC prevalence was determined using the Multitarget analysis module from InCell Workstation software (V3.5 ) and analysis was run on a quad core workstation using the Incell Developer Toolbox (V1.7). […]
Take `Clc1cccc(CN2COc3c(cc(Cl)c4cccnc34)C2)c1`: the activity change (PNC), negative = inhibition was -27.1%.
Take `COc1ccc(C(=O)COC(=O)COc2ccc(C)c(C)c2)cc1`: the activity change (PNC), negative = inhibition was -83.5% (active).
As to `CCc1ccc(N2CC(C(=O)NC3=NCCS3)CC2=O)cc1` (stereo unspecified), the activity change (PNC), negative = inhibition was 10.4%.
On to `CCOC(=O)c1sc(NC(=O)COc2ncnc3ccccc23)c(C(=O)OCC)c1C`, for which the activity change (PNC), negative = inhibition is -95.9% (active).
`COc1ccc(CNC(=O)CN(Cc2ccc(Cl)cc2)S(C)(=O)=O)cc1`: the activity change (PNC), negative = inhibition was 48.3%.
Next, `O=C(COc1ncnc2c(Cl)cc(Cl)cc12)N1CCN(S(=O)(=O)c2ccccc2)CC1`: 25.7%; `N#CC1=C(N)Oc2c(sc3ccccc23)C1c1ccco1` (stereo unspecified): -91.1% (active).
Next, `CCN(CC)c1ccc(C2C3CCCCC3(O)CCN2CC(=O)Nc2ccccc2)cc1` (stereo unspecified): -22.9%; `COc1ccccc1Nc1ncnc2c1oc1ccccc12`: 52.9%; `CCCCN(CC)C(=O)c1ccccc1Oc1ccccc1`: 6.14%.
As for `Cc1ccc(-c2csc(SCC(=O)Nc3cc(C)on3)n2)cc1`, the activity change (PNC), negative = inhibition was 32.6%.
The result for `S=C(NCCc1ccccc1)NCC1CCCO1` (stereo unspecified) reads -9.43%.
As to `CCC(C(=O)OCC(=O)Nc1ccc(C(=O)Nc2ccc(OC)cc2)cc1)c1ccccc1` (stereo unspecified), the activity change (PNC), negative = inhibition was 12.6%.
The result for `Cc1nn(Cc2ccccc2Cl)c(C)c1NC(=O)Cn1nc([N+](=O)[O-])c(Cl)c1C` reads 29.3%; that for `CCCCNS(=O)(=O)c1ccc2nc(SCC(=O)Nc3cc(C)cc(C)c3)[nH]c2c1`, 35.2%.
On to `N/C(=N\c1nc2ccccc2o1)NC(=O)C(Cc1ccccc1)N1C(=O)c2ccccc2C1=O` (stereo unspecified), for which the activity change (PNC), negative = inhibition was -100% (active).
The result for `COc1cc(/C=C(/NC(=O)c2ccc(Cl)cc2Cl)C(=O)O)cc(OC)c1OC` reads -21.4%; that for `Cc1cccc(C)c1NC(=O)C(c1ccccc1)N1CC(=O)Nc2ccccc21` (stereo unspecified), 43.2%.
Consider `CCOc1cc(/C=N/NC(=O)OC)ccc1OCCSc1ccc(Cl)cc1`, for which the activity change (PNC), negative = inhibition is 45.6%.
Next, `NC1=C([N+](=O)[O-])C(c2ccccc2)C2=C(CCCC2=O)O1` (stereo unspecified): 6.59%; `Cc1ccc(NC(=O)c2oc(=O)c3ccccc3c2-c2ccccc2)c(C)c1`: 36.6%; `CC(C)CNC(=S)NNC(=O)c1nn(C)cc1Cl`: -100% (active).
Next, `COCC(C)n1c(SCc2ccc(C(=O)OC)o2)nc2ccccc2c1=O` (stereo unspecified): 1.64%; `CC1CCCN(S(=O)(=O)c2ccc(N(C(=O)c3cnccn3)C(C(=O)NC3CCCCC3)c3cccs3)cc2)C1` (stereo unspecified): 13.4%; `CCOc1ccc(NCCC(=O)c2ccc3c(c2)OCO3)cc1`: 23%.
Turning to `COc1ccc(C/C(C)=N/NC(=O)c2cc(C)oc2C)cc1`, the activity change (PNC), negative = inhibition was 15.4%.
The result for `COc1ccc(C(=O)ON=C2c3ccccc3-c3ccccc32)cc1OC` reads 2.98%; that for `CC(=O)c1ccc(Oc2cc(C)nc(-n3nc(C)cc3C)n2)cc1`, -86.2% (active); that for `Cc1nonc1NC(=O)c1ccccc1Br`, -15.2%.
Regarding `COc1ccc(C2=NOC(COC(=O)c3ccc4ccccc4n3)C2)cc1` (stereo unspecified), the activity change (PNC), negative = inhibition is -3.15%.
Consider `O=C(N/N=C/c1ccccn1)C12CC3CC(CC(C3)C1)C2`, for which the activity change (PNC), negative = inhibition was -19.1%.
The result for `COc1ccc(-c2cc(C(F)(F)F)n3nc(C(=O)N4CCOCC4)c(Cl)c3n2)cc1` reads -106% (active).
Next, `CCOc1ccc(NC(=O)c2ccc(CSc3nnnn3C)cc2)cc1`: -8.75%; `Cc1cc(C)cc(OCC(=O)NNC(=O)CCN2C(=O)c3ccccc3C2=O)c1`: 31.4%; `C=CCNC(=O)/C=C/c1ccc(C(C)C)cc1`: 29.5%.
The result for `Cc1cccc2cc(C#N)c(N3CCCC3)nc12` reads -8.64%; that for `CC1=C(C(=O)Nc2ccccc2)C(c2cccs2)C(C#N)=C(SCC#N)N1` (stereo unspecified), -107% (active); that for `COc1ccc(C(CC(=O)O)NC(=O)Cc2ccccc2)cc1` (stereo unspecified), -1.4%.
In the case of `CN(C)c1ccc(/C=N/N(Cc2ccccc2)c2ccccc2)cc1`, the activity change (PNC), negative = inhibition was -6.4%.
Turning to `CCN(CC(=O)NC1CCS(=O)(=O)C1)S(=O)(=O)c1ccccc1` (stereo unspecified), the activity change (PNC), negative = inhibition was -23.3%.
`C/C(CC(=O)Nc1cccc(F)c1)=N\NC(=O)C(=O)NC1CCCCC1`: the activity change (PNC), negative = inhibition is 0.469%.
`O=C(CCc1ccc(S(=O)(=O)N2CCOCC2)cc1)NN=C1CCCCCCC1`: the activity change (PNC), negative = inhibition was -25.6%.
Next, `COc1ccc(N2C(=O)CC(SC(C)C)C2=O)cc1` (stereo unspecified): 36.9%.
The result for `CC(=O)Nc1cccc(/C(C)=N/NC(=O)c2c(-c3ccccc3Cl)noc2C)c1` reads -109% (active); that for `Cc1ccc(Nc2cc(C)nc3c(C)ccc([N+](=O)[O-])c23)cc1`, 23%; that for `CCOC(=O)/C(=N\Nc1cc(Cl)ccc1Cl)N1CCN(C)CC1`, -27.3%.

(Values after PubChem BioAssay AID2417 (National Center for Advancing Translational Sciences (NCATS), 2010).)
